Assay outcomes deposited in PubChem BioAssay by National Center for Advancing Translational Sciences (NCATS).
NIH3T3 tox: NIH 3T3 cell cytotoxicity | NIH 3T3 viability, CellTiter-Glo ATP luminescence, 48-72 h | Potency, µM (doses to about 96.7 µM), for inactives: at the highest dose activity change, negative = cytotoxicity, hits mostly inhibitors | 94,000 tested, 4.3% active | AID 1345082; note: nearly all actives have a fitted effect of over 55% in size
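Mouse fibroblast NIH 3T3 cells, 400 per well, received compound via pintool and were incubated for 48 or 72 hr prior to CellTiter-Glo ATP luminescence measurement.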
hNpr1 antagonist: antagonists of human natriuretic peptide receptor Npr1 | 76,000 tested, 1.6% active | P16066 | Potency, µM (titrated, usually from 46.3 µM), for inactives: top-dose activity change, negative = inhibition, actives largely listed as inhibitors | HEK293 hNpr1 GloSensor cGMP, ANP-stimulated luminescence; calls by dose curve; note: nearly all actives have a fitted effect of over 60% in size
Target sequence (P16066 whole entry, looked up): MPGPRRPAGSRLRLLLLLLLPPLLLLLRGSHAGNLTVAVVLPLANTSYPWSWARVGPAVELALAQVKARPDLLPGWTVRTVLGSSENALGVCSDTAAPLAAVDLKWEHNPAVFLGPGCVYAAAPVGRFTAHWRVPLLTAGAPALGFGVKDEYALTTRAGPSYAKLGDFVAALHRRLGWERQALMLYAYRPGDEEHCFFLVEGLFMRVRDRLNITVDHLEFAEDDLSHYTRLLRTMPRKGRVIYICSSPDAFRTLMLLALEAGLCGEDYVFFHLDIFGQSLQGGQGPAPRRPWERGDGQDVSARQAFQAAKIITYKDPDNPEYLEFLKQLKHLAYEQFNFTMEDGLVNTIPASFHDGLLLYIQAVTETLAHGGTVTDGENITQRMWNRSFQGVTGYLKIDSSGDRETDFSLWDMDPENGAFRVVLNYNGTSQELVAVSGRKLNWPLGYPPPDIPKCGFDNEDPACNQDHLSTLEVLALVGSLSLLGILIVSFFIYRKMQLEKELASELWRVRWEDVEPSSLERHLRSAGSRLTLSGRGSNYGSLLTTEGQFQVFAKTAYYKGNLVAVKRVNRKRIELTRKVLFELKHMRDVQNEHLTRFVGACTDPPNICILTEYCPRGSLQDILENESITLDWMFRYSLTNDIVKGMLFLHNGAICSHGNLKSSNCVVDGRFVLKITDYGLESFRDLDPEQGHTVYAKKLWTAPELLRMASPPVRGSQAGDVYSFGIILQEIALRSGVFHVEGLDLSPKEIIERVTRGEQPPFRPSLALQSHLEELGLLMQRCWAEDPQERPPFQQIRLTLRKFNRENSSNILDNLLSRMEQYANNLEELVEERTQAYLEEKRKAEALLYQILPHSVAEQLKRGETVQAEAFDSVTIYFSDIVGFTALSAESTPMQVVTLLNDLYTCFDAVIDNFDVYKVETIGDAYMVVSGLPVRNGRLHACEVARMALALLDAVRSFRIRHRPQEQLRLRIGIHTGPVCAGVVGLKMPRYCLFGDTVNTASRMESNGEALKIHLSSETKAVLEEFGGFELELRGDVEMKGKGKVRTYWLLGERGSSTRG
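Compound pre-incubated 30 min at room temperature on GloSensor-loaded HEK293 cells stably carrying hNpr1 and the pGS-40F cGMP biosensor. Stimulation uses hNppA at 0.1 nM final; luminescence is taken at baseline and 20 min post-agonist.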
HEK cytotox: cytotoxic compounds in HEK 293 cells | HEK 293 viability, ATP luminescence (CellTiter-Glo), 48-72 h | Potency, µM (top dose mostly 115 µM), without a hit: at the highest dose activity change, negative = cytotoxicity, hits mostly inhibitors | 94,000 tested, 6.6% active | AID 1345083; note: nearly all actives have a fitted effect of over 60% in size
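Viability of HEK 293 cells, plated at 250 cells/well, was judged by cellular ATP after compound treatment for 48 or 72 hr. Luminescence was imaged 10 min after CellTiter-Glo addition at room temperature.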
FLuc inh: blocks purified firefly luciferase enzyme activity. purified P. pyralis luciferase, luminescence, biochemical. Potency, µM (highest dose often 115 µM), hits mostly inhibitors. P08659. 76,000 tested, 2.5% active; note: nearly all actives have a fitted effect of over 65% in size
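Purified 10nM P. pyralis luciferase with 10uM D-luciferin and 10uM ATP in 50mM Tris acetate pH 7.5, 10mM Mg acetate, 0.01% Tween-20, 0.05% BSA. qHTS titration; luminescence read by CCD imager.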
Starred values were filed as active, the others as inactive; i = inactive; u = inconclusive; x = no result given; ! = not active in a repeat; [ ] = dose if it differs, or a comment. An excerpt weighted towards active compounds, which were near 11% of everything screened. Unless noted, calls come from the whole dose curve; as a rule, active = well fitted curve in the direction sought with a large enough effect; inconclusive = small, poorly fitted or top-dose-only effect, or another doubt; inactive = no such curve, though single readings can be large; an effect the other way counts as inactive or inconclusive. % is set by controls: 0 for no effect and ±100 for the full control effect; potency is the fitted concentration of half-maximal effect.

SMILES | NIH3T3 tox | hNpr1 antagonist | HEK cytotox | FLuc inh
COc1ccc(C(=O)N2CCCC(c3nc(CCOCC4CCCC4)no3)C2)cc1F (stereo not given) | u | u | 45µM* | i
Cc1nn(-c2ccccc2)c2c1C(C)N(C1CCCN(C(=O)c3ccccc3Cl)C1)C2=O (stereo not given) | u | x | 40µM* | x
COC(=O)[C@@H]1Cc2ncn(Cc3ccc(Cl)cc3)c2CN1CCCc1ccccc1 | -95%[138 µM] | u | 25µM* | i
CC(C)NC(=O)c1ccc2oc(-c3ccccn3)nc2c1 | -29% | x | u | x
COC(=O)[C@@H]1Cc2nc[nH]c2CN1C1CCOCC1 | -8%[230 µM] | 6%[70.6 µM] | -11%[230 µM] | i
Fc1ccc(CN2CCCC3(CC(c4cccc(C(F)(F)F)c4)=NO3)C2)cc1 (stereo not given) | u | -25% | u | i
COc1cccc(CCC(=O)N2CCC(c3n[nH]c(=O)n3-c3ccccc3)CC2)c1 | -28% | 0% | -4% | i
COc1ccccc1CNC(=O)CCC[C@H]1NC[C@@H]2C[C@H]1CN(Cc1ccccc1)C2 | -22% | 1% | -12% | i
Cc1cc(=O)n(CC(=O)Nc2cc(Cl)ccc2C)c(N2CCC(C)CC2)n1 | 35µM* | u | 35µM* | i
COc1cccc(-c2ccc(NC(=O)C3CCCN3C(=O)Cn3cccn3)cc2)c1 (stereo not given) | 2% | -3% | 2% | i
O=C(NC1CCNCC1)C1CCCN(c2nc(-c3ccccc3)nc3c2CCC3)C1 (stereo not given) | 40µM* | 0% | u | i
CC(=O)Nc1cccc(C(=O)NC2CCCN(c3cc(-c4ccc(Cl)cc4)[nH]n3)C2)c1 (stereo not given) | u | 5% | 45µM* | 32µM*
COCCn1c(=O)c(C(=O)N2CCN(C(=O)OC)CC2)nc2cccnc21 | 0% | x | i | x
CC(C)C(=O)Nc1ccc(C2(C(=O)NCc3cccs3)CCCCC2)cc1 | 32µM* | 6% | u | i
CN1CCC(NC(=O)C(C)(C)Oc2nn(Cc3cccc(Cl)c3)c3ccccc23)CC1 | 32µM* | -26%[70.6 µM] | 40µM* | i
COc1cccc(-c2cc3c(=O)n(CCNC(=O)Cc4ccsc4)ccn3n2)c1 | -25% | -3% | u | 28µM*
O=C(c1ccccc1)N1CCC(C(=O)N2CCC(c3nc4ncccc4[nH]3)CC2)CC1 | i | x | i | x
COc1ncc(-c2nccc3c(=O)cc(N4CCN(C)CC4)oc23)cn1 | 89µM* | 1%[70.6 µM] | -13%[172 µM] | i
COCCOC(=O)C1=C(C)N=C2SC=C(CC(=O)NCCc3ccccc3)N2C1c1ccccc1 (stereo not given) | u | -3% | 50µM* | i
Cn1ncc2c(C(=O)NCc3ccc(F)c(F)c3)cc(C(C)(C)C)nc21 | u | x | 56µM* | x
Cc1cccc(-c2noc([C@@H]3Cc4nc[nH]c4CN3)n2)c1 | -27%[230 µM] | -2%[70.6 µM] | -4%[230 µM] | 50µM*
Cc1nn(-c2ccccc2)c2c1C(C(C)C)N(C1CCN(C(=O)C(C)(C)C)C1)C2=O (stereo not given) | u | x | 89µM* | x
COc1ccc(Cl)cc1NC(=O)CCC1CCCN(c2nc(C)cc(C)n2)C1 (stereo not given) | u | 4% | u | i
O=C(CN1C(=O)NC(c2ccc(Cl)cc2)C2=C1COC2=O)Nc1ccc(Cl)cc1F (stereo not given) | 35µM* | -26% | u | i
COc1cccc(CN2CCCC(C(=O)NCc3ccccc3)CCNC(=O)CC2)c1 (stereo not given) | -1% | 0% | i | i
SMILES | NIH3T3 tox | hNpr1 antagonist | HEK cytotox | FLuc inh
CC(C)(C)c1coc([C@@H]2COCCN2Cc2ccc(Cl)cc2)n1 | -13%[138 µM] | -1%[70.6 µM] | u | i
Cc1ccccc1C(=O)N1CCCC2(CNc3ncccc3[S+](=O)([O-])N2)C1 (stereo not given) | -13% | x | -18% | x
O=C(CCCc1ccccc1)N1CCCC1c1noc(COc2ccc(F)cc2)n1 (stereo not given) | u | -5% | u | i
O=C(NC1CCCCC1)N1Cc2[nH]cnc2C[C@H]1c1nc(-c2ccc(Cl)cc2)no1 | -27%[174 µM] | -5%[70.6 µM] | i | u
COc1cccc(-c2cc3c(=O)n(CCNC(=O)COc4ccccc4)ccn3n2)c1 | -20% | -23% | -23% | 25µM*
COc1ccccc1Cn1c(=O)c(C(=O)NCC(F)(F)F)nc2cccnc21 | -31% | x | -11% | x
O=C1c2c(nc(CNc3ccccc3Cl)n2Cc2ccccc2)NCCN1CC1CC1 | 89µM* | -17%[70.6 µM] | 100µM* | i
Cc1cc(S(=O)(=O)N2CCC(Oc3ccc(C(N)=O)cn3)CC2)ccc1Cl | u | u | u | i
Cc1cccc(C(=O)N2CCCN(c3cc(-c4ccc(Cl)cc4)[nH]n3)CC2)c1 | u | -30% | u | i
c1ccc(CN2CCC(Oc3nccnc3N3CCc4ccccc43)C2)nc1 (stereo not given) | u | 0% | 40µM* | i
Cc1ncc2n1C(=O)N(C1CCN(Cc3ccc(C(F)(F)F)cc3)CC1)C2 | u | u | 35µM*! | i
COCCCNC(=O)c1ccccc1-c1ccc(OC)nn1 | -1%[138 µM] | x | 0%[172 µM] | x
CN(C)C[C@H]1O[C@H](Cc2cc(-c3ccc(F)cc3)on2)CC[C@@H]1O | -30%[138 µM] | -18%[70.6 µM] | -29%[172 µM] | i
COCCOC(=O)C1=C(C)N=C2SC=C(CC(=O)N3CCCCC3C)N2C1c1ccccc1 (stereo not given) | -16% | -9% | 35µM* | i
COc1ccccc1Nc1ccnc(N2CCC(NC(=O)c3ccccc3F)CC2)n1 | -27% | x | u | x
CNC(=O)CCn1ncc2cc(OCc3ccccc3-c3c(F)cccc3OC)ccc21 | u | 4%[70.6 µM] | u | i
O=C(c1cc2n(n1)CC(c1ccc(Cl)cc1)OC2)N1CCN(c2ccccc2Cl)CC1 (stereo not given) | u | -25% | 28µM* | i
CN1CC(=O)N(C2CCNC2)Cc2c1ncnc2N1CCC(N2CCCCC2)CC1 (stereo not given) | i | x | i | x
CNC(=O)c1cccc(-c2cnc(Nc3cccc(C(F)(F)F)c3)c3c2CCO3)c1 | 40µM* | u | 63µM* | u
CNC(=O)[C@H]1C[C@H](Oc2ccccc2)CN1Cc1cccn1C | 4% | -16% | u | i
Cc1cnn(Cc2cc(C(=O)N3CC[C@@H](n4c(=O)n(C)c5cccnc54)C3)no2)c1 | -9% | x | 3% | x
Cc1nn2c(c1-c1ccnn1C(C)C)N(C(=O)COc1ccccc1C(N)=O)CCC2 | 28µM* | 14%[70.6 µM] | 0%[172 µM] | i
OC1(c2csc(CN3CCc4ccccc4C3)n2)CCN(C2CCC2)CC1 | 100µM* | 4%[70.6 µM] | 71µM* | i
O=C(NCC(=O)N1CCC(c2ccccc2)CC1)c1cccc(-c2ccc(C(F)(F)F)cc2)c1 | u | x | 10µM* | x
O=C(NC1CCCN(c2ccnc3ccnn23)C1)c1ccncc1 (stereo not given) | -28%[138 µM] | x | u | x
